According to PubChem BioAssay (NCI):
About 79,000 compounds went through this panel and 15% of them were active in at least one assay; those are over-represented in the sample as a whole. Calls of active or inactive are those of the source. No stated cut-off is given here; in the data, active means growth inhibition above about 70%; inactive means the rest.

Columns and labels:
[1] = NCI Yeast Anticancer Drug Screen. Data for the rad50 strain (AID 155);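 further: 0% = growth of vehicle-only cultures of the same strain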; conditions: S. cerevisiae rad50 strain growth inhibition; at 50.0 µM; hits give high values
Outline: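 Relative growth inhibition (compound vs vehicle) was measured in yeast with a defined repair-gene alteration.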

[2] = NCI Yeast Anticancer Drug Screen. Data for the mec2-1 strain (AID 157); conditions: S. cerevisiae mec2-1 strain, at 50.0 µM, hits give high values
Outline: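 Growth inhibition is read against vehicle-treated controls after compound exposure of the mec2-1 yeast strain, which is defective in DNA damage repair or cell cycle control.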

[3] = NCI Yeast Anticancer Drug Screen. Data for the sgs1 mgt1 strain (AID 161);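 further: 0% = growth of cultures given vehicle only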; conditions: S. cerevisiae sgs1 mgt1 strain, at 50.0 µM, hits give high values
Outline: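 Percent growth inhibition was derived by comparing compound-exposed mutant yeast with vehicle-exposed cultures. The strain carries alterations in DNA damage repair.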

[4] = NCI Yeast Anticancer Drug Screen. Data for the cln2 rad14 strain (AID 165);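 further: 0% = growth equal to vehicle treated cultures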; conditions: S. cerevisiae cln2 rad14 strain, at 50.0 µM, hits give high values
Outline: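 Growth inhibition, relative to vehicle-treated controls, is the read-out. The test organism is a yeast strain with defined genetic alterations, cln2 rad14.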

[5] = NCI Yeast Anticancer Drug Screen. Data for the bub3 strain (AID 167); conditions: S. cerevisiae bub3 mutant strain, at 50.0 µM, hits give high values
Outline: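 Screening used yeast with an engineered genetic alteration affecting cell cycle control. Compound-exposed cultures were compared with vehicle cultures, and reduced growth was taken as inhibition.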

[6] = NCI Yeast Anticancer Drug Screen. Data for the mlh1 rad18 strain (AID 175); conditions: S. cerevisiae mlh1 rad18 strain growth inhibition; at 50.0 µM; hits give high values
Outline: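 Cells of a genetically altered yeast strain, deficient in DNA damage repair, were treated with compound. Their growth was then compared with that of vehicle-treated cultures to give inhibition.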

Measured: growth inhibition

Cc1ccc(C(=O)N/N=C/c2ccc3c(c2)OCO3)cc1
inactive: [1] 18.1% | [2] 8.35% | [3] 4.15% | [4] 10.8% | [5] 6.2% | [6] 6.75%

CN(C)CCN(C)CC(C)(C)C(=O)/C=C/c1ccc(Cl)cc1
inactive: [1] 27.9% | [2] 3% | [3] 9% | [4] -2.65% | [5] 19.7% | [6] 31.8%

N#CCCc1ccc(O)cc1
inactive: [1] -25.1% | [2] -44.2% | [3] -34.9% | [4] 1.55% | [5] -17.9% | [6] -19.1%

CCOC(=O)C(=O)C=P(c1ccccc1)(c1ccccc1)c1ccccc1
inactive: [1] -29.5% | [2] -22.4% | [3] -21.9% | [4] -8.9% | [5] -40.9% | [6] -24.2%

O=C1c2ccccc2C(=O)N1OCc1ccccc1
inactive: [1] -18.1% | [2] -30.6% | [3] -14.4% | [4] 3.05% | [5] -20% | [6] -32.7%

Cc1cc(C)c(CC(=O)O)c(C)c1
inactive: [1] 30.5% | [2] 6.3% | [3] 16.9% | [4] 12.3% | [5] 4.3% | [6] 10.4%

O=C(O)/C=C/C(=O)NCc1ccccc1
inactive: [1] 34.6% | [2] 42.6% | [3] 48% | [4] 1.4% | [5] 44.4% | [6] 26.7%

OC1OC(COC(c2ccccc2)(c2ccccc2)c2ccccc2)C(O)C(O)C1O (stereo not given)
inactive: [1] -11.9% | [2] -0.95% | [3] -16.6% | [4] 14.4% | [5] -3.7% | [6] -17%

COc1cccc(Sc2ccc([N+](=O)[O-])c3no[n+]([O-])c23)c1
active: [1] 81.5% | [2] 91.7% | [3] 90.2% | [4] 83.3% | [5] 88.4% | [6] 83.5%

COc1ccc(OC)c(/C=C2\CCc3ccccc3C2=O)c1
inactive: [1] 17.4% | [2] -30.1% | [3] 27.5% | [4] 7.4% | [5] 47.7% | [6] -23.6%

Cc1cccc([N+](=O)[O-])c1Cl
inactive: [1] -39.2% | [2] -72.5% | [3] -36.5% | [4] 10.6% | [5] -30.8% | [6] -17.6%

COc1cc(OC)c2ccc(=O)oc2c1
inactive: [1] 27.2% | [2] 8.4% | [3] 16.1% | [4] 6.75% | [5] 38.5% | [6] 24.1%

COc1cc(/C=C(\C#N)C(=O)c2ccccc2)ccc1OCc1ccccc1
inactive: [1] -1.1% | [2] -18.8% | [3] -15.2% | [4] 1.25% | [5] -26.7% | [6] -18%

NCC(=O)CCC(=O)O
inactive: [1] 6.3% | [2] -3.7% | [3] 0.5% | [4] -4.95% | [5] -0.85% | [6] -1.4%

O=[N+]([O-])c1ccc(Cl)c(S(=O)(=O)O)c1
inactive: [1] 36.4% | [2] 21.3% | [3] 21.2% | [4] -18.9% | [5] 10.8% | [6] 35.5%

COC(=O)/C=C\C(=O)OC
inactive: [1] 16.1% | [2] 6.85% | [3] -15.1% | [4] -5.65% | [5] -10.3% | [6] 14.7%

CCCCC1C(=O)N(c2ccccc2)N(c2ccccc2)C1=O
inactive: [1] -5.2% | [2] -10.6% | [3] -2.65% | [4] -5.75% | [5] -4.2% | [6] -19.1%

COC(=O)c1cccc(Br)c1
inactive: [1] -4.4% | [2] 1.5% | [3] -4.75% | [4] -29.5% | [5] 0.15% | [6] 13.4%

CC(=O)Cc1ccc(-c2ccccc2)cc1
inactive: [1] 18.4% | [2] 14.8% | [3] 8.3% | [4] -25.4% | [5] 10.3% | [6] 24.6%

CCN(CC)CCCC(C)Nc1ccnc(/C=C/c2ccc(Cl)cc2)c1 (stereo not given)
inactive: [1] 2.75% | [2] -1.2% | [3] -16.1% | [4] -2.55% | [5] -39.5% | [6] -19%

O=C(Nc1ccccc1)OCCc1ccccc1
inactive: [1] 45.3% | [2] 37.8% | [3] 27.4% | [4] 42.9% | [5] 37.6% | [6] 34.2%

Cc1nc2ccccc2c2nnc(SCC(=O)N(Cc3ccccc3)c3ccccc3)n12
inactive: [1] 6.9% | [2] 6.6% | [3] -28.1% | [4] 8.25% | [5] -3.9% | [6] 2.25%

CC(C)COC(=O)COC(=O)OCCOCCOC(=O)OCC(=O)OCC(C)C
inactive: [1] 36.5% | [2] -8.7% | [3] 17.4% | [4] -26.9% | [5] 26.1% | [6] 8.6%

O=[N+]([O-])c1cccc2nsnc12
inactive: [1] 63.5% | [2] 30.6% | [3] 53.8% | [4] 16.6% | [5] -8.15% | [6] 43.6%

O=C(OCC(O)C1OC(c2ccccc2)OC(COC(=O)c2ccccc2)C1O)c1ccccc1 (stereo not given)
inactive: [1] 5.85% | [2] 4.85% | [3] 13.6% | [4] 16.6% | [5] 1% | [6] 11.9%

CCS(=O)(=O)CCCl
inactive: [1] 12.2% | [2] -5.1% | [3] 2.3% | [4] 5.9% | [5] 0.95% | [6] 5.85%

CC1=NN(c2ccccc2)C(=O)/C1=C\N1CC(=O)NC1=S
inactive: [1] -50.9% | [2] -46% | [3] -11.3% | [4] 5.45% | [5] -49% | [6] -30.4%

N#CCCN(CCCN1CCOCC1)CN1C(=O)c2ccccc2C1=O
inactive: [1] 5.8% | [2] 9.15% | [3] 35.5% | [4] 5.8% | [5] 34.6% | [6] 19.4%

CCOc1ccc2[nH]c(=S)sc2c1
inactive: [1] 35.5% | [2] 12.9% | [3] 29.9% | [4] 15.5% | [5] -1.5% | [6] 21.4%

O=C1C=C(Nc2ccc([N+](=O)[O-])cc2)c2ccccc2C1=O
inactive: [1] 18.4% | [2] -10.9% | [3] -1.3% | [4] 4.65% | [5] -12.9% | [6] -8.8%
